Source: PubChem BioAssay (Johns Hopkins Ion Channel Center)
KCNQ2 pot – KCNQ2 (rat) channel potentiation | O88943 | CHO-K1 KCNQ2, FluxOR thallium flux fluorescence; active compounds read high | B-score at 10 µM | 310,000 tested, 0.54% active | AID 2239;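 active = fluorescence ratio B-score at least 3 SD of library B-scores, with initial fluorescence B-score within 3 of them, cut at about 5.3 in these data; same plate scores as AID 2156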;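 note: B-score of peak minus minimum over baseline fluorescence ratio after K+ and Tl+ stimulus; positive B-score means potentiation of KCNQ2 with more thallium influx and brighter signal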
Target sequence (O88943 whole entry, looked up): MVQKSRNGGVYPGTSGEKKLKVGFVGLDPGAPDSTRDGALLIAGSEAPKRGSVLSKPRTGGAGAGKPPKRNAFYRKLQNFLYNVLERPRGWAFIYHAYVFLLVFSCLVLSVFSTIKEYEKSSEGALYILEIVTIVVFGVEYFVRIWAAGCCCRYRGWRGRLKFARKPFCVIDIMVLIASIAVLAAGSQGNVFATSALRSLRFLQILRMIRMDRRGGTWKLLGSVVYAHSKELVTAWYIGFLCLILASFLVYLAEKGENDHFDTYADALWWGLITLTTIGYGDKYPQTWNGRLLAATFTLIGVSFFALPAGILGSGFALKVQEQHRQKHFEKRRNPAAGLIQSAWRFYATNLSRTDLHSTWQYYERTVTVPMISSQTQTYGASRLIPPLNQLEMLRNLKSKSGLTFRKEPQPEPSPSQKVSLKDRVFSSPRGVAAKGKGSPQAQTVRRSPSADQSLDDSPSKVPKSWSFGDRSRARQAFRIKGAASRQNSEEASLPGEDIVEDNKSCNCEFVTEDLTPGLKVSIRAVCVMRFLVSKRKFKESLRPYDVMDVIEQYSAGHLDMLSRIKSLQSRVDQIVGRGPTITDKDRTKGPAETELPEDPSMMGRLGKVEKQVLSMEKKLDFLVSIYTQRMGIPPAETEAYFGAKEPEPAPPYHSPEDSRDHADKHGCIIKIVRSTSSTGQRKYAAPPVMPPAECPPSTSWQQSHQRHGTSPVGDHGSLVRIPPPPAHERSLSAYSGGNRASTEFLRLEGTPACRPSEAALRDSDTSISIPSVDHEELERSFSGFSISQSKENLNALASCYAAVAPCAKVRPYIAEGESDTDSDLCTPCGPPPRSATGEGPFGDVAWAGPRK
KCNQ2 inh – inhibitors of rat KCNQ2 potassium channel. O88943. CHO-K1 KCNQ2, FluxOR thallium flux, 20 min; active compounds read low. B-score at 10 µM. 310,000 tested, 1.1% active;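 active = fluorescence ratio B-score at most minus 3 library SDs, with starting brightness B-score within 2 library SDs, cut at about -5.5 in these data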
Kir21 confirm – confirmation of mouse Kir2.1 potassium channel inhibitors; shares compounds with KCNQ2 pot; Kir2.1-expressing cells, FluxOR thallium flux fluorescence; active compounds read low; Tl flux remaining, % of negative control (active compounds read low), % at 10 µM; 2,300 tested, 41% active;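 active = Primary-screen hit whose thallium flux fell at least 3 control SD below untreated wells in both duplicates, with normal baseline fluorescence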
HEK293 Tl flux – parental HEK293 activity in Kir2.1 inhibitor counter-screen; parental HEK293 cells, FluxOR thallium flux fluorescence; 0% = unstimulated blank wells; AID 2105; shares compounds with KCNQ2 pot; 2,300 tested, 19% active; FluxOR signal as % of negative control (100 = no effect), % at 10 µM;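 active = dye signal at least 3 control SD above or below untreated wells in both duplicates, raw fluorescence within 3, either direction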;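 note: percent is based on the flux ratio of peak minus minimum fluorescence over baseline F0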
CHO-K1 Tl ctr – counter-screen for KCNQ2 potentiators: effect in parental CHO-K1 cells; FluxOR thallium flux fluorescence; zero = vehicle mean+3SD, 100% = vehicle-minus-blank window; activity increase over 3SD of controls, % at 10 µM; 1,200 tested, 43% active; shares compounds with KCNQ2 pot;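 active = signal rise of at least 3 SD above the untreated control mean, in both duplicate wells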;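 note: counter screen of KCNQ2 potentiator hits so any rise reflects channel-independent effects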
KCNQ1 pot spec – selectivity of KCNQ2 potentiators: effect on human KCNQ1. shares compounds with KCNQ2 pot. CHO KCNQ1 stable, FluxOR thallium flux fluorescence; beyond 3SD, as % of vehicle-control signal. activation over 3SD threshold, % at 10 µM. 1,200 tested, 28% active. AID 2283;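 active = fluorescence ratio rise of at least 3 SD of vehicle wells above their mean, in both replicate wells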
KCNQ2 pot conf – confirmation of rat KCNQ2 potassium channel potentiators. shares compounds with KCNQ2 pot. CHO-KCNQ2 cells, FluxOR thallium flux fluorescence. 1,200 tested, 68% active. potentiation, less the hit threshold, % at 10 µM. AID 2287;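 active = fluorescence ratio rising 3 SD or more over the vehicle control mean in both replicates, plus primary screen hit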;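 note: peak minus minimum thallium fluorescence divided by baseline after K/Tl stimulus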
Kir21 spec – tests whether KCNQ2 potentiators also affect mouse Kir2.1 | shares compounds with KCNQ2 pot | HEK293 Kir2.1, FluxOR thallium flux fluorescence | activity over 3SD threshold, % at 10 µM | 1,200 tested, 2% active;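 active = fluorescence ratio rise of at least 3 SD above the vehicle-control mean, seen in both replicates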
KCNQ2 W236L MoA – potentiates the retigabine-insensitive rat KCNQ2 W236L mutant channel; AID 2558; shares compounds with KCNQ2 pot; current increase over 3SD of negative controls (%), active compounds read high, % at 25 µM; 940 tested, 10% active; CHO KCNQ2-W236L, automated patch clamp current;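 active = current increase at least 3 SD of the untreated controls above them in both duplicate recordings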
Numbers stand for hits; - = inactive; . = not tested or not shown. A selection: hits, their analogues and other compounds. The true share with any hit is near 1.6%.

SMILES	KCNQ2 pot	KCNQ2 inh	Kir21 confirm	HEK293 Tl flux	others
CN(CCOc1ccccc1)C(=O)c1cc([N+](=O)[O-])cc([N+](=O)[O-])c1	-	-	.	.
Cc1cccc(CS(=O)(=O)c2ncc(Cl)c(C(=O)Nc3c(C)cccc3C)n2)c1	.	-	-	-
COC(=O)C1=C(C)N(Cc2ccccc2)C(=NCc2ccccc2)N[C@H]1c1cccc(F)c1	.	-	19.0%	-
Fc1cccc(-c2cc3nc4c(c(NCc5ccco5)n3n2)CCCC4)c1	.	-	.	.
Cc1ccc(C(=O)c2ccccc2C(=O)Nc2ccccc2)cc1	-	-	.	.
OC(CNCCc1ccc(C(F)(F)F)cc1)COC(c1ccccc1)c1ccccc1 (stereo not drawn)	.	-	51%	68%
CCOc1ccc(N(CC(=O)Nc2nccs2)S(=O)(=O)c2c(C)[nH]c(=O)[nH]c2=O)cc1	.	-	.	.
Cc1ccc(C(=O)N2CC(=O)Nc3ccc(F)cc3C2c2ccc(F)cc2)cc1[N+](=O)[O-] (stereo not drawn)	.	-	.	.
Cc1ccc(Oc2ccc(NC(=O)c3ccco3)cc2)cc1	14	-	-	73%	CHO-K1 Tl ctr=-;KCNQ1 pot spec=-;KCNQ2 pot conf=33;Kir21 spec=-;KCNQ2 W236L MoA=19%
O=C(NCc1nnc(SCC(=O)N2CCN(c3ccccc3)CC2)o1)c1c(F)cccc1Cl	-	-	.	.
CCn1ncc(Br)c1C(=O)Nc1ccccc1C(F)(F)F	.	-	.	.
C=CCOc1c(Br)cc(/C=N/O)cc1OCC	.	-	.	.
N=c1c2c(-c3ccccc3)c(-c3ccccc3)n(Cc3ccccc3)c2ncn1CCCn1ccnc1	.	-	-	-
CC(=O)c1ccc(-n2c(C)ccc2-c2ccccc2)cc1	.	-	.	.
COC(=O)Cc1ccc(NC(=S)N2CCCC(CO)C2)cc1 (stereo not drawn)	-	-	.	.
CCOC(=O)c1ccc(N2C(=O)C(CC(N)=O)N(CCc3ccc(OC)c(OC)c3)C2=S)cc1 (stereo not drawn)	-	-	.	.
Cc1nn2c(NCCN(C)C)c3c(nc2c1-c1ccccc1)CCCC3	6.1	-	.	.	CHO-K1 Tl ctr=-;KCNQ1 pot spec=-;KCNQ2 pot conf=-;Kir21 spec=-
Cc1nc(CN2CCN(Cc3nc(C(c4ccccc4)c4ccccc4)no3)CC2)cs1	.	-	.	.
Cc1ccc(S(=O)(=O)NCCSc2nnnn2-c2cc(C)ccc2C)cc1	-	-	.	.
COc1ccccc1OCC(=O)Nc1ccccc1C(=O)N1CCCCC1	.	-	.	.
COc1ccc(C(=O)Nc2cc3c(cc2OC)CCCC3)cc1Br	.	-	.	.
CC(NC(=O)CNC(=O)C1CCCCC1)c1ccc(S(N)(=O)=O)cc1 (stereo not drawn)	.	-	.	.
CNC(=O)CSc1nc2ccccc2c(=O)n1CCc1ccccc1	-	-	.	.
CC1CCC(C(C)C)C(OC(=O)Cn2c(-c3ccccc3)[n+](C)c3ccccc32)C1 (stereo not drawn)	.	-	26%	-
Cc1cccc(CS(=O)(=O)c2ncc(Cl)c(C(=O)Nc3nnc(C(C)C)s3)n2)c1	13	-	.	.	CHO-K1 Tl ctr=-;KCNQ1 pot spec=-;KCNQ2 pot conf=99;Kir21 spec=-;KCNQ2 W236L MoA=49%
SMILES	KCNQ2 pot	KCNQ2 inh	Kir21 confirm	HEK293 Tl flux	others
Cc1nn(C)c(NC(=O)c2ccccc2Cl)c1Cl	-	-	.	.
CCCSc1cc(NCCOC(=O)CCC)c([N+](=O)[O-])c2nonc12	.	-	.	.
CCSc1nc(C2CC2)cc(-c2cccs2)c1C#N	.	-	.	.
CC(=O)N1CCN(S(=O)(=O)c2cccc(C(=O)N(Cc3ccccc3)c3cccc(C)c3)c2)CC1	.	-	.	.
CC(=O)N(CC(C)(C)CC=C(C)C)c1ccccc1	.	-	54%	-
Cn1c(N)c(C(=O)COC(=O)CCCOc2ccc(Cl)cc2Cl)c(=O)n(C)c1=O	-	-	.	.
O=C(N/N=C/c1cccc(Oc2ccccc2)c1)c1cc[n+]([O-])cc1	.	-	.	.
Cc1ccc(CNC(=S)NC2CCCCC2)cc1	6.39	-	-	-	CHO-K1 Tl ctr=-;KCNQ1 pot spec=-;KCNQ2 pot conf=7.2;Kir21 spec=-;KCNQ2 W236L MoA=-
COc1ccc(-c2nc(=S)c3ccc4ccccc4c3[nH]2)cc1	20	-	-	152%	CHO-K1 Tl ctr=-;KCNQ1 pot spec=-;KCNQ2 pot conf=23;Kir21 spec=-;KCNQ2 W236L MoA=-
NC(=O)NOCc1ccccc1F	.	-	.	.
O=C(O)CN1C(=O)/C(=C\C(Br)=C\c2ccccc2)SC1=S	-	-	.	.
COc1cccc(/C=N/NC(=O)CSc2ccccc2C)c1OC	.	-	.	.
COc1ccc(C(=O)Nc2ccnc(-c3cccnc3)n2)cc1	5.34	-	-	-	CHO-K1 Tl ctr=-;KCNQ1 pot spec=-;KCNQ2 pot conf=-;Kir21 spec=-
COc1ccc2cc3cc(C(=O)NCc4cccnc4)oc3nc2c1	-	-	.	.
Cc1nnc(NC(=O)c2nc(S(=O)(=O)Cc3ccccc3C)ncc2Cl)s1	12	-	-	-	CHO-K1 Tl ctr=-;KCNQ1 pot spec=62;KCNQ2 pot conf=77;Kir21 spec=-;KCNQ2 W236L MoA=35%
Cc1sc2ncnc(N3CCC(C(=O)Nc4nnc(SCc5ccccc5F)s4)CC3)c2c1C	.	-	.	.
COc1ccc2c(c1)CCCN2C(N)=Nc1ccc(Cl)cc1	-	-	37.0%	-
Cc1cc(C)n2nc(CC(=O)NNC(=O)COc3ccccc3)nc2n1	.	-	.	.
C/C(=N\S(=O)(=O)c1ccc(C)cc1)N(C)C	-	-	.	.
COc1ccc(CC(=O)Nc2cccc(SC)c2)cc1OC	-	-	.	.
CCOC(=O)c1nnn(-c2nonc2N)c1CSc1ccc(C)cc1	-	-	71%	-
Cc1cccc(C)c1NC(=S)NC(C)(C)CO	.	-	.	.
O=[N+]([O-])c1ccc(O)c2cccnc12	-	-	.	.
C=CCNc1nc(NCc2ccccc2)c(C#N)c2c1CN(C)CC2	.	-	42.0%	-
COc1cccc(NC(=O)c2cccc(C(=O)Nc3cccc(OC)c3)c2)c1	-	-	.	.
SMILES	KCNQ2 pot	KCNQ2 inh	Kir21 confirm	HEK293 Tl flux	others
COc1ccc(C)cc1NC(=O)NNC(=O)C1CCC(C(C)(C)C)CC1 (stereo not drawn)	11	-	-	-	CHO-K1 Tl ctr=-;KCNQ1 pot spec=-;KCNQ2 pot conf=31;Kir21 spec=-;KCNQ2 W236L MoA=-
CCCCCCC/C(C)=N/NC(=O)CC(=O)NCCc1ccccc1	5.6	-	-	-	CHO-K1 Tl ctr=7.3;KCNQ1 pot spec=-;KCNQ2 pot conf=-;Kir21 spec=-
CSc1ncc(Cl)c(C(=O)Nc2nnc(SC/C=C/c3ccccc3)s2)n1	5.5	-	-	-	CHO-K1 Tl ctr=6.5;KCNQ1 pot spec=-;KCNQ2 pot conf=-;Kir21 spec=-;KCNQ2 W236L MoA=-
COc1ccc(C)cc1NC(=O)CSc1nc2ccccc2nc1N1CC(C)OC(C)C1 (stereo not drawn)	.	-	.	.
COc1ccc(C)cc1NC(=O)C1CCN(S(C)(=O)=O)CC1	.	-	.	.
CCN(C(=O)c1ccnn1C)c1ccccc1	-	-	.	.
COCCN1C(=S)N[C@@H](c2cccc(F)c2)C(C(=O)OC)=C1C	.	-	41.0%	-
COc1ccccc1/C=C1\CCC(C2CCCC2)C1=O (stereo not drawn)	.	-	.	.
